Measured values published in PubChem BioAssay (NCI).
About 83,000 compounds went through this panel and 20% of them were active in at least one assay; those are over-represented in the sample as a whole.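 Interpretation: 100, growth as untreated; towards 0, rising growth inhibition; 0, no net growth; 0 to -100, cell death. Compounds scoring below 10 were considered active.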 Unmarked numbers belong to inactive results. The source made the active and inactive calls.

Columns and labels:
Experiment in all cases: NCI-60 one-dose screen, 48 h (100 = growth as untreated, 0 = no growth, -100 = all killed)
Conditions in all cases: 10 µM unless noted
DU-145 prostate = tested on: DU-145 prostate
K-562 leukemia = tested on: K-562 leukemia
MALME-3M melanoma = tested on: MALME-3M melanoma
MDA-MB-231 breast = tested on: MDA-MB-231 breast
RXF 393 renal = tested on: RXF 393 renal
SF-268 CNS = tested on: SF-268 CNS
SF-295 CNS = tested on: SF-295 CNS
SF-539 CNS = tested on: SF-539 CNS
UACC-257 melanoma = tested on: UACC-257 melanoma
M14 melanoma = tested on: M14 melanoma
HCT-15 colon = tested on: HCT-15 colon
HT29 colon = tested on: HT29 colon
SNB-75 CNS = tested on: SNB-75 CNS
SNB-19 CNS = tested on: SNB-19 CNS
U251 CNS = tested on: U251 CNS
PC-3 prostate = tested on: PC-3 prostate
SK-MEL-5 melanoma = tested on: SK-MEL-5 melanoma
UACC-62 melanoma = tested on: UACC-62 melanoma
LOX IMVI melanoma = tested on: LOX IMVI melanoma
SK-MEL-28 melanoma = tested on: SK-MEL-28 melanoma

Row | SMILES | growth (DU-145 prostate) | growth (K-562 leukemia) | growth (MALME-3M melanoma) | growth (MDA-MB-231 breast) | growth (RXF 393 renal) | growth (SF-268 CNS) [%] | growth (SF-295 CNS) | growth (SF-539 CNS) | growth (UACC-257 melanoma) | growth (M14 melanoma) | growth (HCT-15 colon) | growth (HT29 colon) | growth (SNB-75 CNS) [%] | growth (SNB-19 CNS) [%] | growth (U251 CNS) | growth (PC-3 prostate) [%] | growth (SK-MEL-5 melanoma) | growth (UACC-62 melanoma) | growth (LOX IMVI melanoma) | growth (SK-MEL-28 melanoma)
1 | S=c1n(CNc2ccc(Cl)nn2)nc(-c2cc(Cl)cc(Cl)c2Cl)n1/N=C/c1ccc(Cl)cc1 | 109% | 71.7% | 89.3% | 92.9% | 149% | 107 | 70% | 101% | 106% | 55.8% | 117% | 118% | 98.5 | 102 | 86.9% | 82.6 | 90.9% | 90.4% | 94.5% | 105%
2 | CC(C)C(=O)Nc1nc2c(s1)CCCc1ccn(S(=O)(=O)c3ccccc3)c1-2 | 98.8% | 73.8% | 114% | 108% | 119% | 99.2 | 90.6% | 100% | 93.7% | 96.9% | 94% | 83.7% | 89.4 | 110 | 102% | 85.3 | 93.3% | 87% | 96.9% | 106%
3 | C/C(=N\N=C1/SCC(=O)N1c1ccccc1)c1ccco1 | 119% | 96.4% | 82.1% | 93.2% | 112% | 91.6 | 98.3% | 118% | 118% | 176% | 112% | 136% | 185 | 113 | 102% | 94.7 | 88.8% | 122% | 94.2% | 112%
4 | Cc1c(F)cccc1NC(=O)c1sc2nc3c(cc2c1N)CCCCC3 | 69.1% | 12.5% | 55% | 83.6% | 69.5% | 83.4 | 55.3% | 66.9% | 52.3% | 28.2% | 28.5% | 15.6% | 76.2 | 53.9 | 56.3% | 70.7 | 39.2% | 27% | 50.4% | 68.7%
5 | CC(C)(CCN=C(N)Nc1ccccn1)c1ccc(C(F)(F)F)cc1 | 52.7% | -31.2% (active) | -49.4% (active) | -14.4% (active) | 26.2% | 51.2 | 6.92% (active) | 53.9% | -7.98% (active) | -64.3% (active) | 9.42% (active) | -14.8% (active) | 48.3 | 37.2 | -17% (active) | 19.7 | -91.4% (active) | -2.3% (active) | 5.15% (active) | -30.9% (active)
6 | O=C1CCC(=O)N1C1CCCCC1 | 107% | 107% | 82.6% | 103% | 109% | 97.6 | 97.5% | 101% | 108% | 94.5% | 112% | 112% | 88.5 | 99.9 | 107% | 99.8 | 96.8% | 97.7% | 98.4% | 108%
7 | COc1ccc(Cl)cc1NC(=O)c1cc2c([nH]1)-c1nc(N)sc1CCC2 | 101% | 74.7% | 101% | 105% | 114% | 98.2 | 106% | 99.4% | 91% | 97.6% | 97.7% | 83.2% | 105 | 112 | 101% | 97.8 | 101% | 93.1% | 91.7% | 103%
8 | COc1ccc(-c2nnc(NC(=O)CN3CCN(c4cc5c(cc4F)c(=O)c(C(=O)O)cn5C4CC4)CC3)s2)cc1OC | 113% | 89.9% | 98.9% | 102% | 105% | 97.7 | 103% | 96.8% | 98% | 97.7% | 103% | 95.8% | 90.8 | 96.2 | 99.7% | 95.6 | 99.1% | 91.9% | 74.3% | 107%
9 | Cc1cc[n+](CCCC[n+]2ccc(C)cc2)cc1 | 101% | 109% | 97.6% | 105% | 106% | 102 | 103% | 102% | 111% | 95.4% | 93% | 113% | 106 | 107 | 102% | 88.7 | 99.2% | 97.5% | 94.4% | 105%
10 | OC(COc1ccccc1Cl)CN1CCN(c2ccc(Cl)cc2)CC1 (stereo not given) | 110% | 115% | 110% | 103% | 94.3% | 104 | 97.9% | 90.6% | 109% | 105% | 90.5% | 113% | 83.3 | 111 | 99.5% | 85.1 | 104% | 95.9% | 104% | 103%
11 | C=CC(C)(O)CCC1C(=C)CCC2C(C)(C)CCCC12C (stereo not given) | 104% | 97.9% | 101% | 112% | 108% | 94.5 | 99.3% | 106% | 88.1% | 111% | 97.3% | 70.1% | 91.3 | 111 | 104% | 112 | 107% | 95.5% | 97.2% | 101%
12 | COc1ccc(OC)c(NCC(=O)n2nc(/C=C\c3ccc(O)c(OC)c3)cc2/C=C\c2ccc(O)c(OC)c2)c1 | 22.9% | 4.4% (active) | 23.3% | 15.7% | -49.5% (active) | 23.1 | 24% | 0.158% (active) | 30.2% | 16.5% | 17.5% | -70.2% (active) | 25.5 | 16.7 | 4.56% (active) | 23.2 | 9.05% (active) | 15.8% | 9.71% (active) | 21.2%
13 | CCC1S/C(=N\N=C(/C)c2cc3ccccc3o2)N(c2ccccc2)C1=O (stereo not given) | 161% | 79.8% | 105% | 85.4% | 98.7% | 202 | 128% | 135% | 118% | 101% | 107% | 98% | 102 | 100 | 96.7% | 81.7 | 83.9% | 79.5% | 93.7% | 114%
14 | CC(C)Cn1cnc2c3ccccc3nc(NCn3nc(-c4cc(Cl)cc(Cl)c4Cl)oc3=S)c21 | 115% | 59.6% | 116% | 82.9% | 95% | 110 | 100% | 94.7% | 99.4% | 79.9% | 106% | 98.5% | 90 | 111 | 99% | 86.2 | 85.3% | 90.1% | 86.7% | 110%
15 | O=C(Nc1cccc(-n2ccc3c(NC(=O)c4ccccc4)nccc32)c1)c1cccc(C(F)(F)F)c1 | -10.9% (active) | 12.1% | 48.3% | 3.85% (active) | -49.4% (active) | 14.8 | -8.39% (active) | 4.4% (active) | 42.4% | 7.48% (active) | 9.77% (active) | -13.2% (active) | 44.6 | 28.5 | 7.1% (active) | 33.2 | -45.4% (active) | 29.6% | 8.39% (active) | 40.9%
16 | S=C=NP1(N=C=S)=NP(N=C=S)(N=C=S)=NP(N=C=S)(N=C=S)=NP(N=C=S)(N=C=S)=N1 (stereo not given) | 113% | 86.4% | 91.4% | 105% | 109% | 103 | 97.8% | 94.7% | 94.8% | 93.4% | 103% | 92.9% | 80.7 | 109 | 94.7% | 86.4 | 98.6% | 97.7% | 97.8% | 107%
17 | COCCNC(C(=O)c1ccccc1)c1ccccc1 (stereo not given) | 107% | 103% | 102% | 102% | 101% | 94.3 | 98% | 99.7% | 97.6% | 100% | 99.6% | 107% | 88.2 | 97 | 95.1% | 92.7 | 96.6% | 97.9% | 103% | 105%
18 | CCN(CC)CCNCC(O)Cc1ccc(OC)cc1 (stereo not given) | 110% | 105% | 113% | 105% | 103% | 107 | 104% | 106% | 86.1% | 104% | 112% | 77.4% | 110 | 98.9 | 94.5% | 76.2 | 99.9% | 93.9% | 103% | 116%
19 | C[C@H]1C=C(C[C@@H](O)CC#CC#CCCCCC[C@@H](O)[C@H]2CCC(=O)O2)C(=O)O1 | 109% | 86.3% | 105% | 96.4% | 103% | 110 | 106% | 93.1% | 91.8% | 137% | 110% | 99.1% | 118 | 102 | 99.4% | 111 | 99.8% | 95.1% | 92.6% | 123%
20 | CN[C@@H](CCCNC(N)=NC/C=C(/C)CCC=C(C)C)C(=O)N(C)[C@@H](CCCNC(N)=NCC=C(C)C)C(=O)N[C@H](C)[C@H](OS(=O)(=O)O)c1ccc(OS(=O)(=O)O)c(COS(=O)(=O)O)c1 | 108% | 110% | 117% | 95.5% | 102% | 101 | 112% | 104% | 92.5% | 105% | 113% | 86.2% | 98.6 | 101 | 98.4% | 89.5 | 99.6% | 93.8% | 99.7% | 107%
21 | NS(=O)(=O)c1ccc(-n2nc(-c3ccc(Cl)cc3)ccc2=O)cc1 | 102% | 45.9% | 113% | 118% | 95.6% | 96.5 | -4.7% (active) | 84.4% | 96.6% | 96.2% | 84.5% | 104% | 86 | 86.8 | 104% | 85.6 | 83.1% | 61.4% | 95.8% | 90.3%
22 | O=C(O)c1ccc(-n2cc(/C=N/Nc3ccc(Cl)cc3)c(-c3ccc(F)c(F)c3)n2)cc1 | 85.4% | 7.69% (active) | 36% | 93% | 108% | 71.1 | 66.6% | 88.2% | 99.4% | 57.5% | 52.1% | 93.4% | 89.6 | 86.6 | 81.1% | 60.2 | 72.3% | 39.1% | 44.2% | 73.6%
23 | Cc1nc(N)nc(SCc2ccccc2)c1Br | 104% | 88.4% | 92.6% | 91.1% | 89.6% | 96.1 | 99.1% | 96.4% | 74.1% | 104% | 102% | 92.8% | 87.3 | 99.3 | 85.4% | 83.8 | 88.4% | 75.8% | 95.7% | 106%
24 | C=CC(=O)NC(=O)Nc1ccccc1Cl | 48.4% | 41.2% | 83% | 72.4% | 88.7% | 96.7 | 101% | 72.3% | 71.9% | 70% | 67.9% | 70.2% | 83.8 | 72.5 | 81.7% | 78.2 | 96.6% | 93.4% | 86.1% | 109%
25 | Cc1ccc2[nH]c3nc4cccnc4c(C)c3c2c1 | 102% | 89.1% | 127% | 37.1% | 84.7% | 92.3 | 99.9% | 76.2% | 112% | 103% | 88.1% | 92.6% | 77.6 | 79 | 75.7% | 92.7 | 95.2% | 100% | 89.7% | 119%
26 | O=C(Nc1ccc(-n2cc(-c3ccncc3)c(-c3ccc(O)c(Cl)c3)n2)cc1)c1ccc(Cl)c(Cl)c1 | 46.1% | 11.7% | 46.8% | -33.8% (active) | -83.2% (active) | 54.5 | -16.3% (active) | 10.6% | 69.5% | -35.7% (active) | 18.2% | -10.4% (active) | 70 | 59.6 | 26.8% | 20.2 | -20.3% (active) | 59.1% | -29.1% (active) | 59.7%
